Measurements: PubChem BioAssay (NCI)
Values joined by “and” are separate entries in the source; they are usually repeats but may differ in a detail not shown here. Identical values can stand only once. About 79,000 compounds went through this panel and 15% of them were active in at least one assay; those are over-represented in the sample as a whole. Active and inactive are the calls of the source. Rule as the data show it: active = growth inhibition above about 70%; inactive = the rest.

Columns and labels:
[1] = NCI Yeast Anticancer Drug Screen. Data for the rad50 strain (AID 155);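 also: 0% = growth of vehicle-only cultures of the same strain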; settings: S. cerevisiae rad50 strain growth inhibition, stronger effect = higher value; at 50.0 µM unless noted
Procedure, shortened: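 Inhibition values express reduced yeast growth in compound-treated cultures relative to vehicle-treated controls.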

[2] = NCI Yeast Anticancer Drug Screen. Data for the mec2-1 strain (AID 157); settings: S. cerevisiae mec2-1 strain, stronger effect = higher value; at 50.0 µM unless noted
Procedure, shortened: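 Compounds were applied to mec2-1 yeast cells. Their growth was then compared with that of vehicle-treated cultures to give growth inhibition.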

[3] = NCI Yeast Anticancer Drug Screen. Data for the sgs1 mgt1 strain (AID 161);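 also: 0% = growth of cultures given vehicle only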; settings: S. cerevisiae sgs1 mgt1 strain, stronger effect = higher value; at 50.0 µM unless noted
Procedure, shortened: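 Yeast cells carrying a defined DNA-repair defect were exposed to test compounds. Growth inhibition was measured relative to vehicle-treated controls.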

[4] = NCI Yeast Anticancer Drug Screen. Data for the cln2 rad14 strain (AID 165);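 also: 0% = growth equal to vehicle treated cultures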; settings: S. cerevisiae cln2 rad14 strain, stronger effect = higher value; at 50.0 µM unless noted
Procedure, shortened: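 Strain: cln2 rad14 yeast, altered in cell cycle control and DNA damage repair. Read-out: growth inhibition vs vehicle.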

[5] = NCI Yeast Anticancer Drug Screen. Data for the bub3 strain (AID 167); settings: S. cerevisiae bub3 mutant strain, stronger effect = higher value; at 50.0 µM unless noted
Procedure, shortened: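 Steps: expose the mutant yeast strain to compound; grow alongside vehicle-treated cultures; measure growth; express inhibition against the vehicle cultures.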

[6] = NCI Yeast Anticancer Drug Screen. Data for the mlh1 rad18 strain (AID 175); settings: S. cerevisiae mlh1 rad18 strain growth inhibition, stronger effect = higher value; at 50.0 µM unless noted
Procedure, shortened: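 A repair-deficient yeast strain is exposed to test compound, and growth is scored relative to vehicle-treated controls.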

Measured: growth inhibition

COC1OC(COC(c2ccccc2)(c2ccccc2)c2ccccc2)C(O)C(O)C1O (stereo not given)
active: [4] 84.5%
inactive: [1] 40.7% | [2] 47% | [3] 42.6% | [5] 38% | [6] 41.1%

CN(C)CC=C(c1ccccc1)c1ccccc1
inactive: [1] -11.9% | [2] -16.4% | [3] -3.3% | [4] -4.05% | [5] -8.85% | [6] 6.6%

CCOC(=O)c1c(NS(=O)(=O)c2ccc(C)cc2)sc(C)c1-c1ccccc1
inactive: [1] -21.4% | [2] -0.45% | [3] -6.2% | [4] 67.8% | [5] 6.85% | [6] -3.65%

CCCCCC(=O)CC(=O)C(CC)CC
inactive: [1] 16.4% | [2] 12.9% | [3] -1.55% | [4] 1.35% | [5] 6.5% | [6] 12.9%

Cc1cc(N(CCC#N)CCC#N)ccc1/C=N/NC(=O)c1ccccc1
inactive: [1] 6.1% | [2] -2.35% | [3] -10.1% | [4] 6.3% | [5] 5.95% | [6] -47.5%

Cc1ccc(C)c(N=Nc2c(C)nc(N)nc2C)c1
inactive: [1] 1.8% | [2] -10.2% | [3] -9.45% | [4] -34.2% | [5] -22.1% | [6] -3.05%

O=C1NC(=S)N/C1=C\c1ccc(Cl)cc1
inactive: [1] -5.75% | [2] -4.8% | [3] 15% | [4] -5.9% | [5] -9.3% | [6] -39.7%

CC(=O)N1C(Nc2cnc3ccccc3c2)CCN1c1ccccc1 (stereo not given)
inactive: [1] -31.4% | [2] -48.6% | [3] -13.8% | [4] 0.4% | [5] 1.25% | [6] -14%

O=CC(=O)O
inactive: [1] 28.1% | [2] -19.6% | [3] 15.7% | [4] 13.7% | [5] 26.6% | [6] 25.7%

C[n+]1ccc2ccccc2c1
inactive: [1] 6.9% and -7.2% | [2] 0.55% and 5.3% | [3] 21.2% and 1.15% | [4] -36.8% and -2.25% | [5] 3.05% and -6.5% | [6] 9.6% and 10.4%

N#C/C(=C\C1CCCCC1Cl)C1CCC([N+](=O)[O-])CC1 (stereo not given)
inactive: [1] 12.6% | [2] 5.15% | [3] 17.2% | [4] -8.35% | [5] 32.8% | [6] 18.1%

CCCCOc1ccc(Nc2cc(Cl)ccc2C(=O)O)cn1
inactive: [1] -29.2% and 48.1% | [2] -14.2% and 23.7% | [3] -25.6% and 44.4% | [4] -12.6% and 37.7% | [5] -36.1% and 35% | [6] -22.6% and 25.1%

Cc1nc2[nH]ncc2c(=O)n1-c1ccccc1Cl
inactive: [1] 6% | [2] -4.1% | [3] 5.95% | [4] 5.35% | [5] 3.75% | [6] 9%

COC(=O)C1(CC(=O)c2c(C)[nH]c3ccccc23)NC(=S)NC(=O)C1C#N (stereo not given)
inactive: [1] -6.35% | [2] 14.7% | [3] -21.1% | [4] -5.15% | [5] -11.1% | [6] 26.4%

CCCCCC[P+](c1ccccc1)(c1ccccc1)c1ccccc1
active: [1] 97.7% | [2] 98.4% | [3] 98% | [4] 95% | [5] 96.1% | [6] 97.8%

CC(C)(C)OC(=O)NCC(=O)NC1C/C(=N\O)c2sccc21 (stereo not given)
inactive: [1] 17.4% | [2] 5.8% | [3] 11.3% | [4] 15.6% | [5] -5.35% | [6] 39.5%

COc1ccc(OC(C)C(=O)O)c2c(=O)ccccc12 (stereo not given)
inactive: [1] 13.9% | [2] 10.7% | [3] -5.2% | [4] 25.2% | [5] 5.7% | [6] 22.1%

Cc1ccc(/C=C2\CCCC\C2=N\O)cc1
inactive: [1] 5.15% | [2] -7% | [3] 2.3% | [4] -10.2% | [5] -22.6% | [6] 2.15%

c1ccc2[nH]c(CSc3nc4ccccc4s3)nc2c1
inactive: [1] 10.1% | [2] 17.2% | [3] 37.5% | [4] 33.6% | [5] -0.75% | [6] 28.6%

COc1ccc(NC2Oc3cc4c(cc3C(c3cc(OC)c(O)c(OC)c3)C2C)OCO4)cc1 (stereo not given)
inactive: [1] 5.1% | [2] 0.1% | [3] -6.15% | [4] 2.65% | [5] 6.6% | [6] 4.8%

COc1ccc(CCn2c(=O)c3ccccc3n(C)c2=O)cc1
inactive: [1] 17.9% | [2] -4.2% | [3] 13.2% | [4] 34.2% | [5] 41.6% | [6] 0.8%

CNC(=O)N(CCCC(NC(C)=O)C(=O)NCc1ccccc1)Cc1ccccc1 (stereo not given)
inactive: [1] 16.1% | [2] 3.4% | [3] -7.95% | [4] 17.6% | [5] 8.5% | [6] 18.9%

CC(C)(C)OC(=O)NCC(=O)OC/C=C/c1ccccc1
inactive: [1] -2.7% | [2] 1.3% | [3] 6.65% | [4] -8.15% | [5] -3.6% | [6] 6.1%

COc1ccc(COC(=O)Nc2ccc(Br)cc2)c(OC)c1
inactive: [1] -5.05% | [2] 33.6% | [3] 27.2% | [4] -16.6% | [5] 16.8% | [6] 9.55%

NNC(=O)CCn1[nH]c(=O)c(Cl)c(Cl)c1=O
inactive: [1] 13.9% | [2] 11.8% | [3] 19.9% | [4] 12.9% | [5] 16.9% | [6] 11.4%

O=c1[nH]c(=O)c2nc(-c3cccnc3)cnc2[nH]1
inactive: [1] 2.8% | [2] -0.1% | [3] -9.7% | [4] 1.6% | [5] 0.85% | [6] 7.45%

Cc1c(NC(=O)CSC(=S)N(C)C)c(=O)n(-c2ccccc2)n1C
inactive: [1] -1.1% | [2] -2.45% | [3] -18.4% | [4] 6.75% | [5] -35.8% | [6] -53.4%

COc1ccc(C2NC3=C(CCCC3)N2)cc1
inactive: [1] 26.4% | [2] 4.45% | [3] -13.9% | [4] 8.3% | [5] -3.9% | [6] 32.9%

CCSc1nnc(Sc2c3ccccc3nc3ccccc23)s1
inactive: [1] 26.9% | [2] 3.15% | [3] -13.1% | [4] 11.4% | [5] 16.8%
active: [6] 76%

COc1ccccc1C1OC(N)=C(O)C1=O (stereo not given)
inactive: [1] -14.4% | [2] -5.15% | [3] 7.3% | [4] -15.3% | [5] -2.5% | [6] 13.9%

Cc1c2n(c(=O)[nH]c1=O)C1OC(CO)C(O2)C1N=[N+]=[N-] (stereo not given)
inactive: [1] -11.1% | [2] -17.6% | [3] -27.2% | [4] -7.55% | [5] -9.65% | [6] -34.6%

CCOC(=O)N1CCc2cc(OC)c(OC)cc2C1Cc1ccc(OC)c(OC)c1 (stereo not given)
inactive: [1] -2.2% | [2] -8.75% | [3] -7.7% | [4] 12% | [5] 1.95% | [6] -5.5%

COC(=O)[C@H]1C2CC[C@@H]3C45C[C@@H](c6ccoc6)O[C@@H]4O[C@@H](O2)C31CCC5C (stereo not given in full)
inactive: [1] 14.5% | [2] -18.4% | [3] 6.35% | [4] 5% | [5] -30.1% | [6] 14.9%

CC(C)(CN1CCCCC1)C(=O)CC(SCCN)c1ccc(Cl)cc1 (stereo not given)
inactive: [1] 27.8% | [2] 0.65% | [3] 47.3% | [4] 31.2% | [5] 46.9% | [6] 23.8%

O=C1CSC2=NCCN12
inactive: [1] 14.8% and 22.8% | [2] -3.6% and -15.3% | [3] -5.25% and 6.8% | [4] 1.5% and 3.2% | [5] 1.55% and -11.9% | [6] 21.3% and 18.8%
